Screens as filed in PubChem BioAssay.
M1 agonist: M1 muscarinic receptor agonists, primary screen, CHO-M1 cells, Fluo-4 calcium, agonist mode; Fluo-4 calcium fluorescence; hits give high values; AID 626, 2007; B-score at 10 µM; Muscarinic acetylcholine receptor M1; 64,000 tested, 3% active;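 active = fluorescence rise, raw or as B-score row- and column-corrected plate score, outside the 99.7% band of its plate's samples, either direction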
D1 allo mod: D1 CRE-luciferase signal change, two-sided – cell-based, HEK293 D1, dopamine EC30, D1 allosteric modulator project, primary screen. D(1A) dopamine receptor (Homo sapiens), P21728. dopamine EC30 potentiation; actives deviate in either direction. B-score at 10 µM. 58,000 tested, 5.9% active;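 active = luminescence count or its row- and column-corrected plate score outside the 99.7% band of the plate's sample wells, on either side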
M1 antag: antagonists of rat M1 muscarinic receptor; Muscarinic acetylcholine receptor M1 (Rattus norvegicus), P08482; CHO-M1 cells, Fluo-4 calcium, ACh EC80 antagonist mode; hits give low values; B-score at 10 µM; 64,000 tested, 3.4% active; AID 628, 2007;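 active = calcium fluorescence response, raw or row-and-column corrected B-score, differing from the plate sample mean either way at a set confidence level, mostly lower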
Htt clearance: clearance of mutant huntingtin inclusions, primary screen, imaging, HeLa Exon1htt(103Q)mCFP, confocal imaging | inhibition, % at 1.5 µM | aggregate imaging; zero = plate's median compound well | 47,000 tested, 0.42% active;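 active = inhibition of aggregate fluorescence above about 70%, also judged a hit by eye on the cell image, limit read from the data, passing the limit was not always enough; inconclusive = no rule stated for this call; inactive = not judged a hit on image review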;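 also: cells exposed to compound for three days before fixation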
M1 ag confirm: rat M1 muscarinic receptor agonists, confirmation, CHO-M1 cells, Fluo-4 calcium, duplicate retest; 1,700 tested, 19% active; shares compounds with M1 agonist; fluorescence change (max-min) at 10 µM; Fluo-4 calcium fluorescence, agonist mode; actives lie on both sides; AID 1488, 2009;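 active = fluorescence change differs from the solvent-only DMSO control mean at a set confidence level in both duplicate runs; inconclusive = differs from solvent-only control mean in just one of two runs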;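 also: an EC20 dose of acetylcholine follows compound addition during the same imaging run; raw fluorescence intensity difference in instrument units with no normalization to controls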
M4 ag counter: agonist activity at rat M4 receptor, confirmation, counter-screen for M1 allosteric modulator project, cell-based, agonist mode; shares compounds with M1 agonist; fluorescence change (max-min) at 10 µM; 1,700 tested, 9% active; AID 1741, 2009; CHO M4/Gqi5 cells, Fluo-4 calcium fluorescence; actives lie on both sides;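 active = fluorescence change differing from the plate's solvent-only control wells at 99.7% confidence in both duplicates, whether higher or lower; inconclusive = differs from solvent controls in only one of two duplicates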
Target sequence (P08485 whole entry, looked up): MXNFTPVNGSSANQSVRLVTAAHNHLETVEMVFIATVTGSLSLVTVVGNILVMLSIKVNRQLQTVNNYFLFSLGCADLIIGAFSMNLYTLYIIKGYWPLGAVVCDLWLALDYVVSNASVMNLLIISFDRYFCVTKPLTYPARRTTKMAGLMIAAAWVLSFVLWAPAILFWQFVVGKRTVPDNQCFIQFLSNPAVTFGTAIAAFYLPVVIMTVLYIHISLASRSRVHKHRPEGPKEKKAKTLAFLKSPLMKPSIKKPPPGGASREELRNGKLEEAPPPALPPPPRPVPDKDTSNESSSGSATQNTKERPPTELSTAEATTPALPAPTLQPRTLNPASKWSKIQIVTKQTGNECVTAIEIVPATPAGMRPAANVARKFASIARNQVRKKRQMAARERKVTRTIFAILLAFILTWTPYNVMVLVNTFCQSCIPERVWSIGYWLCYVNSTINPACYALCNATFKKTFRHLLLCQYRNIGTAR
Starred values were filed as active, the others as inactive; u = inconclusive; x = no result shown. Shown are actives, neighbours in structure and some others; about 9.1% of the full set was active somewhere.

SMILES | M1 agonist | D1 allo mod | M1 antag | Htt clearance | M1 ag confirm | M4 ag counter
CCn1c(=O)cc(OCC(=O)NCCCN2CC(C)CC(C)C2)c2ccccc21 (configuration not stated) | 2.2* | -0.27 | -0.73 | 14 | u | u
COc1ccc(NC(=O)NS(=O)(=O)c2ccc(C)cc2)c(OC)c1 | 0.32 | -0.22 | 0.16 | -21 | x | x
Cc1cccc(-n2c(C)nc3c(cnn3-c3ccc(F)cc3)c2=O)c1 | 9.4* | 0.4 | -0.74 | -31 | -4.2 | u
CC1CCN(S(=O)(=O)c2ccc3c(c2)oc(=O)n3CC(=O)N2CCc3ccccc3C2)CC1 | x | x | x | 16 | x | x
N=c1c(C(=O)NCc2ccc(F)cc2)cc2c(=O)n3ccccc3nc2n1CC1CCCO1 (configuration not stated) | 3.7* | -1.7 | -0.97 | x | 90* | u
Cc1cccc(NC(=O)Cn2cnc3sc(C)c(S(=O)(=O)N4CCC(C)CC4)c3c2=O)n1 | -0.69 | -0.24 | -0.063 | 1 | x | x
CN(C(=S)Nc1ccc(F)cc1)C1(c2ccccc2Cl)CCCCC1=O (configuration not stated) | x | x | x | -25 | x | x
Cc1ccc(C(=O)CC2(O)C(=O)N(Cc3ccc4c(c3)OCO4)c3ccccc32)cc1 (configuration not stated) | 59* | -0.074 | -0.23 | 28 | -9.7 | -25
CCOC(=O)C1=C2SCCN2C(=O)C(C#N)C1(C)C (configuration not stated) | 3.5* | -0.44 | -0.19 | 37 | -16 | -14
Nc1ccc2nc(-c3ccc(Cl)cc3)[nH]c2c1 | -2.2* | x | -0.67 | x | u | -80
CCN(CC)S(=O)(=O)c1ccc2oc(SCC3CN=C(c4ccc(OC)cc4)S3)nc2c1 (configuration not stated) | 8.1* | -1.2 | -0.81 | 4 | -32* | u
O=C(O)c1cccc(NS(=O)(=O)c2cccc3nsnc23)c1 | x | x | x | -7 | x | x
CCCSc1nc2c(c(=O)[nH]c(=O)n2C)n1Cc1ccc(C)cc1 | 0.024 | -0.068 | -0.19 | -34 | x | x
Cc1ccc(C)c(N2CCN(C(=O)c3cc4ccccn4n3)CC2)c1 | 31* | 1.7 | -0.77 | x | 55 | 10
Cc1ccc2nc(-c3cccc(NC(=O)c4ccco4)c3)[nH]c2c1 | 7* | -1.7 | -0.0048 | x | -28 | -38
COc1ccc(-c2cn3cc(C)ccc3n2)cc1OC | 2.2* | -6.5* | 0.33 | x | u | u
CN1CCN(C(=O)c2ccc(CN3CCOCC3)cc2)CC1 | 0.11 | 0.46 | 0.48 | -92 | x | x
CC(=O)NC1C(=O)N(C)c2ccc(Br)cc21 (configuration not stated) | x | x | x | -1 | x | x
O=C(CSc1nc(-c2ccco2)cc(C(F)(F)F)n1)Nc1ccc(C(=O)N2CCCCC2)cc1 | 6.7* | x | -1.1 | x | u | u
CC(=O)c1n[nH]nc1NC(=O)c1ccccc1 | 2.8* | 0.0011 | 0.47 | x | u | -40
CCCSc1nnc2n(-c3ccccc3OC)c(=O)c3c4c(sc3n12)CCC4 | 1 | x | -1.1 | x | x | x
COc1cccc(CNn2c(-c3cccc(C)c3)nc3ccccc3c2=O)c1O | 8.6* | 0.031 | -1.2 | 1 | u | -43
CCOC(=O)c1ccc(CC(=O)c2ccc(O)cc2O)o1 | x | x | x | 20 | x | x
Cc1ccc2[nH]c3c(c2c1)CN(C(=O)CN1CCN(c2ccccc2F)CC1)CC3 | 0.15 | 0.54 | -0.036 | -28 | x | x
c1cc2c(cc1-c1cnc3n1CCC3)OCCO2 | 2.6* | -2.8 | -2.5 | x | u | -61
SMILES | M1 agonist | D1 allo mod | M1 antag | Htt clearance | M1 ag confirm | M4 ag counter
COc1ccccc1NC(=O)c1sc2nc(-c3ccco3)ccc2c1N | 11 | 0.28 | 1.6 | -1 | x | x
O=C1C(Cl)=C(N2CCN(Cc3ccccc3)CC2)C(=O)N1c1ccccc1 | -1.4 | 0.28 | -0.077 | -32 | x | x
CCc1ccc2[nH]c(=O)c(C(c3nnnn3CC3CCCO3)N3CCN4CCCC4C3)cc2c1 (configuration not stated) | -0.5 | 0.24 | -0.027 | x | x | x
O=C1NC(c2ccco2)Nc2sc3c(c21)CCN(Cc1ccccc1)C3 (configuration not stated) | 17* | -0.84 | -17* | 26 | 33 | 21
Clc1cc(NCc2cccs2)ccc1N1CCOCC1 | 1.2 | -0.26 | -1.3 | x | x | x
CCSc1nc(-c2cccs2)nc2c1c(=O)n(C)c(=O)n2C | 0.58 | 0.52 | 0.53 | x | x | x
